Data from the antibiotic and cytotoxicity screens of Wong et al. (2023).
The campaign covered roughly 39,000 compounds. About 3,300 (8.5%) were called active. This is one part of a sample in which actives are shown more often than they occur.

system: HepG2; experiment: cytotoxicity call (relative viability < 0.9); conditions: 10 µM

SMILES | cytotoxicity call
CNC(=O)C(=O)NC[C@H]1CCCN1S(=O)(=O)c1cccs1 | inactive
C[C@@H]1CN([C@@H](C)CO)C(=O)Cc2cc(NC(=O)C3CC3)ccc2O[C@H]1CN(C)C(=O)Nc1ccccc1 | inactive
C[C@@H]1CN([C@@H](C)CO)C(=O)Cc2cc(NS(=O)(=O)c3cn(C)cn3)ccc2O[C@@H]1CN(C)S(=O)(=O)c1cccs1 | inactive
NCC(=O)Nc1ccc(Br)cc1 | inactive
CNCc1ccccc1.Cl | inactive
NC1=NCCN1CC(=O)O | active
C[C@H](CO)N1C[C@H](C)[C@@H](CN(C)C(=O)Nc2cccc3ccccc23)Oc2c(NS(=O)(=O)c3cccs3)cccc2C1=O | inactive
CC(C)NC(=O)Nc1ccc2c(c1)C(=O)N([C@H](C)CO)C[C@@H](C)[C@@H](CN(C)S(=O)(=O)c1ccccc1)O2 | inactive
C=CCC[C@@H](Cc1ccc(F)cc1)C(=O)OC[C@@H](Cc1ccccc1)NC(=O)[C@H](CC=C)CC(=O)N[C@@H](CO)Cc1ccccc1 | inactive
C[C@@H]1CCCCO[C@H](CN(C)C(=O)Nc2ccc(C(F)(F)F)cc2)[C@H](C)CN([C@@H](C)CO)C(=O)c2cc(NC(=O)C3CCCCC3)ccc2O1 | inactive
C[C@@H]1CCCCO[C@@H](CN(C)Cc2ccc(C(=O)O)cc2)[C@H](C)CN([C@H](C)CO)C(=O)c2cc(NC(=O)Cc3ccccc3)ccc2O1 | inactive
CCc1nn(CCCN2CCN(c3cccc(Cl)c3)CC2)c(=O)n1CCOc1ccccc1 | active
C[C@H](CO)N1C[C@H](C)[C@H](CN(C)Cc2ccccc2)OCCCC[C@H](C)Oc2ccc(NC(=O)Nc3ccc(F)cc3)cc2C1=O | active
COc1ccc(NC(=O)Nc2ccc3c(c2)C(=O)N([C@@H](C)CO)C[C@@H](C)[C@@H](CN(C)Cc2ccccc2)OCCCC[C@H](C)O3)cc1 | inactive
C[C@@H]1CN([C@@H](C)CO)C(=O)c2cc(NC(=O)Cc3ccccc3)ccc2O[C@H]1CN(C)S(=O)(=O)c1ccccc1 | inactive
CC(C)NC(=O)Nc1ccc2c(c1)CC(=O)N([C@H](C)CO)C[C@H](C)[C@H](CN(C)C(=O)NC1CCCCC1)O2 | inactive
C[C@H](CO)N1C[C@H](C)[C@H](CN(C)Cc2ccc(Cl)c(Cl)c2)Oc2ccc(NC(=O)CCC(F)(F)F)cc2CC1=O | inactive
C[C@@H]1CCCCO[C@@H](CN(C)C(=O)Nc2ccc(C(F)(F)F)cc2)[C@H](C)CN([C@@H](C)CO)C(=O)c2cc(NS(=O)(=O)c3ccc(Cl)cc3)ccc2O1 | inactive
C[C@H]1CN([C@@H](C)CO)C(=O)Cc2cc(NS(=O)(=O)c3ccccc3)ccc2O[C@@H]1CN(C)Cc1ccc(Oc2ccccc2)cc1 | inactive
CC1=CC[C@H](C(C)(C)O)CC1 | inactive
Cc1cc(C(=O)NCc2cc3n(n2)CCN(S(C)(=O)=O)C3)nc(C)n1 | inactive
C[C@@H]1CN([C@H](C)CO)C(=O)CCCn2nncc2CO[C@@H]1CN(C)C(=O)Nc1ccccc1C(F)(F)F | inactive
CSc1nn(C)c2cnn(C)c(=O)c12 | inactive
C=CCC[C@H](Cc1ccc(F)cc1)C(=O)O[C@@H](CNC(=O)[C@@H](CC=C)CC(=O)N(CCO)Cc1ccccc1)c1ccccc1 | active
Cc1noc(C)c1NC(=O)Nc1ccc2c(c1)C(=O)N([C@@H](C)CO)C[C@@H](C)[C@@H](CN(C)C(=O)NC1CCCCC1)OCCCC[C@@H](C)O2 | inactive

SMILES | cytotoxicity call
COc1ccc(S(=O)(=O)Nc2ccc3c(c2)CC(=O)N([C@@H](C)CO)C[C@@H](C)[C@@H](CN(C)CC2CC2)O3)cc1 | inactive
CO[C@H]1O[C@H](CO)[C@@H](OC(=O)Nc2ccccc2-c2ccccc2)[C@H](OC(=O)Nc2ccccc2-c2ccccc2)[C@@H]1OC(=O)Nc1ccccc1-c1ccccc1 | inactive
COC(=O)C(Cc1ccccc1)NC(=O)C(N)CC(=O)O (centres undefined) | inactive
C[C@H](CO)N1C[C@H](C)[C@H](CN(C)Cc2ccc(C(F)(F)F)cc2)OCCCC[C@H](C)Oc2ccc(NC(=O)c3ccncc3)cc2C1=O | inactive
C[C@@H]1CCCCO[C@H](CN(C)C(=O)C2CCCCC2)[C@H](C)CN([C@H](C)CO)C(=O)c2cc(NS(=O)(=O)c3ccc(F)cc3)ccc2O1 | inactive
C[C@H](CO)N1C[C@H](C)[C@@H](CN(C)CC2CCCCC2)Oc2ccc(NC(=O)Nc3cccc4ccccc34)cc2C1=O | inactive
C[C@H](CO)N1C[C@H](C)[C@H](CN(C)C(=O)c2ccncc2)Oc2cc(C#Cc3ccncc3)ccc2S1(=O)=O | active
O=C(Cn1cnnn1)NC1C(=O)N2C(C(=O)O)=C(CSc3nncs3)CSC12 (centres undefined) | inactive
O=C(NO)c1cccc(C(=O)N/N=C/[C@H](O)[C@@H](O)[C@H](O)[C@H](O)CO[C@H]2O[C@H](CO)[C@H](O)[C@H](O)[C@H]2O)c1 | inactive
C[C@@H]1CCCCO[C@H](CN(C)Cc2ccccc2)[C@H](C)CN([C@@H](C)CO)C(=O)c2cc(NS(=O)(=O)c3ccc(Cl)cc3)ccc2O1 | active
C[C@H](CO)N1C[C@H](C)[C@H](CN(C)CC2CCCCC2)OCCCC[C@H](C)Oc2ccc(NS(=O)(=O)c3ccccc3)cc2C1=O | inactive
Cc1ccc(S(=O)(=O)N[C@H]2CC[C@H](CC(=O)N3CCC(Cc4ccccc4)CC3)O[C@@H]2CO)cc1 | inactive
CCN(CC)CCCCNc1ncc2cc(-c3cc(OC)cc(OC)c3)c(NC(=O)NC(C)(C)C)nc2n1 | active
C[C@H](CO)N1C[C@H](C)[C@H](CN(C)Cc2ccc(C(F)(F)F)cc2)Oc2c(NC(=O)Nc3ccc(F)cc3)cccc2C1=O | inactive
CC(C)NC(=N)NC(=N)Nc1ccc(Cl)cc1.Cl | active
COCC(=O)N(C)C[C@H]1Oc2cc(C#Cc3ccccc3)ccc2S(=O)(=O)N([C@@H](C)CO)C[C@@H]1C | inactive
CC[C@@H](C)c1ccc(NC(=O)c2ccc(N(CC)CC)cc2)cc1 | inactive
CN(C)CC(=O)N1CC(=O)N2[C@H](CO)[C@H](c3ccc(C#Cc4cccnc4)cc3)[C@@H]2C1 | inactive
C[C@@H]1CN([C@@H](C)CO)C(=O)c2cc(NC(=O)NC3CCCCC3)ccc2O[C@@H](C)CCCCO[C@@H]1CN(C)C(=O)Nc1ccccc1 | inactive
C[C@H]1CN([C@@H](C)CO)S(=O)(=O)c2ccc(C#Cc3cccnc3)cc2O[C@H]1CN(C)CC1CCOCC1 | inactive
C[C@@H]1CN([C@H](C)CO)C(=O)c2cc(NS(=O)(=O)c3ccccc3)ccc2O[C@@H]1CN(C)Cc1ccc(Oc2ccccc2)cc1 | active
CN1CCC(OC(c2ccccc2)c2ccccc2)CC1.Cl | inactive
O=C1C[C@]2(c3ccc([N+](=O)[O-])cc3)C(=O)N(CC(F)(F)F)c3cc(CO)ccc3[C@H]2N1CC12CC3CC(CC(C3)C1)C2 | inactive
C[C@@H]1CN([C@H](C)CO)C(=O)c2cccc(NC(=O)Nc3ccc(F)cc3)c2O[C@@H]1CN(C)Cc1ccc(C(F)(F)F)cc1 | inactive
COc1ccc(NC(=O)Nc2ccc3c(c2)C(=O)N([C@H](C)CO)C[C@@H](C)[C@@H](CN(C)Cc2ccccc2)OCCCC[C@H](C)O3)cc1 | inactive

SMILES | cytotoxicity call
O=C(C[C@H]1C[C@H]2c3cc(NC(=O)Nc4ccc(C(F)(F)F)cc4)ccc3O[C@H]2[C@@H](CO)O1)NCc1cc(F)ccc1F | inactive
C[C@H]1CN([C@@H](C)CO)C(=O)c2cc(NC(=O)Nc3ccc(C(F)(F)F)cc3)ccc2O[C@@H]1CN(C)Cc1ccc(Oc2ccccc2)cc1 | inactive
CNC[C@H]1OCCCC[C@H](C)Oc2ccc(NC(=O)c3ccncc3)cc2C(=O)N([C@@H](C)CO)C[C@@H]1C | inactive
C[C@@H]1CCCCO[C@@H](CN(C)S(=O)(=O)c2ccc(Cl)cc2)[C@@H](C)CN([C@H](C)CO)C(=O)c2cc(NC(=O)Nc3ccccc3)ccc2O1 | inactive
O=C([C@@H]1N[C@@H]2c3ccc(-c4ccc(F)cc4)c(=O)n3C[C@@H]2[C@H]1CO)N1CCOCC1 | inactive
NC1=CC(=O)c2ccccc2C1=O | inactive
C[C@@H]1CN([C@H](C)CO)C(=O)c2cc(NS(=O)(=O)c3ccc(Cl)cc3)ccc2O[C@@H](C)CCCCO[C@H]1CN(C)C(=O)C1CCCCC1 | active
COc1ccc(S(=O)(=O)N2C[C@@H](O)COC[C@H]3O[C@H](CC(=O)NCCN4CCCCC4)CC[C@@H]32)cc1 | inactive
C[C@H]1CN([C@@H](C)CO)C(=O)c2cc(NS(=O)(=O)c3cccs3)ccc2O[C@H]1CN(C)S(=O)(=O)c1ccccc1 | inactive
C[C@@H]1CN([C@H](C)CO)C(=O)c2cc(NC(=O)C3CCCCC3)ccc2O[C@@H](C)CCCCO[C@H]1CN(C)C(=O)Nc1cccc2ccccc12 | inactive
O=C(N[C@@H](c1ccc(-c2ccccc2)cc1)c1cnccn1)C1CCN(Cc2cccc(C(F)(F)F)c2)CC1 | inactive
C[C@H](CO)N1C[C@H](C)[C@@H](CN(C)Cc2ccc(Cl)c(Cl)c2)Oc2c(NS(=O)(=O)c3ccccc3)cccc2C1=O | active
Cc1ccc(S(=O)(=O)N(C)C[C@H]2Oc3ccc(NC(=O)NC(C)C)cc3CC(=O)N([C@@H](C)CO)C[C@@H]2C)cc1 | inactive
CCC(=C(c1ccccc1)c1ccc(OCCN(C)C)cc1)c1ccccc1.O=C(O)CC(O)(CC(=O)O)C(=O)O | inactive
C[C@@H]1CN([C@H](C)CO)C(=O)c2cc(NC(=O)c3ccncc3)ccc2O[C@H]1CN(C)Cc1ccc(-c2ccccc2)cc1 | active
Cc1ccc(S(=O)(=O)Nc2ccc3c(c2)C(=O)N([C@H](C)CO)C[C@@H](C)[C@H](CN(C)Cc2ccc(C(F)(F)F)cc2)O3)cc1 | active
C[C@H]1CN([C@@H](C)CO)S(=O)(=O)c2ccc(C#CCC3CCCC3)cc2O[C@H]1CN(C)C(=O)c1cnccn1 | inactive
C[C@@H]1CCCCO[C@H](CN(C)C(=O)Nc2ccc3c(c2)OCO3)[C@H](C)CN([C@H](C)CO)C(=O)c2cc(NC(=O)Nc3ccccc3)ccc2O1 | inactive
O=C(C[C@H]1C=C[C@H](NC(=O)c2ccc(F)cc2)[C@H](CO)O1)NCc1ccncn1 | inactive
Cc1noc(C)c1S(=O)(=O)Nc1ccc2c(c1)CC(=O)N([C@H](C)CO)C[C@@H](C)[C@H](CN(C)Cc1ccc(-c3ccccc3)cc1)O2 | inactive
C[C@@H]1CN([C@@H](C)CO)C(=O)c2cc(NC(=O)Nc3ccccc3)ccc2O[C@H]1CN(C)CC1CCCCC1 | inactive
CN1CCC[C@H](C(=O)O)C1 | inactive
C[C@H]1CCCCO[C@H](CN(C)Cc2ccc(Cl)c(Cl)c2)[C@@H](C)CN([C@@H](C)CO)C(=O)c2cc(NS(=O)(=O)c3ccccc3)ccc2O1 | active
C[C@@H]1CN([C@H](C)CO)C(=O)c2cc(NC(=O)C3CCCCC3)ccc2O[C@@H](C)CCCCO[C@@H]1CN(C)C(=O)Nc1cccc2ccccc12 | active
